# Assay outcomes as filed in PubChem.
# RGS4 inh – human RGS4 inhibition; P49798; Transcreener GDP fluorescence polarization, RGS4-accelerated GTP hydrolysis; Potency, µM (titrated, usually from 114 µM), hits mostly inhibitors; 390,000 compounds, 0.039% hits; also: nearly all actives have a fitted effect of over 75% in size
#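 MLSMR compounds (23 nl, pin-transferred) preincubated 10 min at room temperature with a 500nM (2x) first reagent, then RGS4 at 900nM (2x) plus Transcreener GDP mix added; fluorescence polarization (620/688 nm) read before and after 90 min at 30 °C.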
# EPAC2 antagonist – antagonists of human EPAC2 | 360,000 compounds, 0.18% hits | EPAC2 GEF exchange of Rap1B-BODIPY-GDP, fluorescence | Potency, µM (titrated, usually from 114 µM), hits mostly inhibitors; also: nearly all actives have a fitted effect of over 45% in size
# EPAC2 agonist – agonists of human EPAC2 (RAPGEF4); EPAC2 activation, biochemical qHTS; response scale: 100% = 6.5 mM cAMP response; 360,000 compounds, 0.079% hits; Potency, µM (series often up to 154 µM), most hits filed as activators; Q8WZA2; also: nearly all actives have a fitted effect of over 50% in size
#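 Setup: EPAC2 100 nM, labeled Rap1B complex 250 nM, free GDP 50 uM. Compound titrations pinned in, brief spin, 5 min room temperature incubation. Kinetic fluorescence read over 30 min, normalized to 6.5 mM cAMP.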
# ERG Ets-DNA blk – inhibitors of human ERG Ets domain-DNA interaction; P11308; fluorescence polarization, His-ERG Ets domain / labelled DNA; Potency, µM (titrated, usually from 76.9 µM), usual class: inhibitors; 370,000 compounds, 0.028% hits; AID 624246; active = well fitted inhibition curve with a large enough effect in the polarisation, with a control signal flat; inconclusive = small, poorly fitted or top-dose-only effect, or effect the other way, or a change in a side signal; inactive = no such curve, though single readings can be large or run the other way; the % refers to the polarisation;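 also: polarization taken with two DNA probes labelled with fluorescein and Texas red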
#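 His-tagged ERG Ets domain (1 uM in the protein solution; 300mM KCl, 50mM Tris-HCl, 1mM EDTA, 1mM DTT, pH 7.5) received compound, then a probe mix of 5 nM fluorescein-DNA and 100nM Texas-615-DNA. Fluorescence polarization was read for both dyes.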
# EPAC1 ag – EPAC1 (human) agonism; EPAC1 agonist qHTS, biochemical assay; response scale: 100% = response to 6.5 mM cAMP; Potency, µM (top dose mostly 154 µM), actives largely listed as activators; 360,000 compounds, 0.073% hits; AID 720707; also: nearly all actives have a fitted effect of over 60% in size
# Target sequence (O95398 whole entry, looked up): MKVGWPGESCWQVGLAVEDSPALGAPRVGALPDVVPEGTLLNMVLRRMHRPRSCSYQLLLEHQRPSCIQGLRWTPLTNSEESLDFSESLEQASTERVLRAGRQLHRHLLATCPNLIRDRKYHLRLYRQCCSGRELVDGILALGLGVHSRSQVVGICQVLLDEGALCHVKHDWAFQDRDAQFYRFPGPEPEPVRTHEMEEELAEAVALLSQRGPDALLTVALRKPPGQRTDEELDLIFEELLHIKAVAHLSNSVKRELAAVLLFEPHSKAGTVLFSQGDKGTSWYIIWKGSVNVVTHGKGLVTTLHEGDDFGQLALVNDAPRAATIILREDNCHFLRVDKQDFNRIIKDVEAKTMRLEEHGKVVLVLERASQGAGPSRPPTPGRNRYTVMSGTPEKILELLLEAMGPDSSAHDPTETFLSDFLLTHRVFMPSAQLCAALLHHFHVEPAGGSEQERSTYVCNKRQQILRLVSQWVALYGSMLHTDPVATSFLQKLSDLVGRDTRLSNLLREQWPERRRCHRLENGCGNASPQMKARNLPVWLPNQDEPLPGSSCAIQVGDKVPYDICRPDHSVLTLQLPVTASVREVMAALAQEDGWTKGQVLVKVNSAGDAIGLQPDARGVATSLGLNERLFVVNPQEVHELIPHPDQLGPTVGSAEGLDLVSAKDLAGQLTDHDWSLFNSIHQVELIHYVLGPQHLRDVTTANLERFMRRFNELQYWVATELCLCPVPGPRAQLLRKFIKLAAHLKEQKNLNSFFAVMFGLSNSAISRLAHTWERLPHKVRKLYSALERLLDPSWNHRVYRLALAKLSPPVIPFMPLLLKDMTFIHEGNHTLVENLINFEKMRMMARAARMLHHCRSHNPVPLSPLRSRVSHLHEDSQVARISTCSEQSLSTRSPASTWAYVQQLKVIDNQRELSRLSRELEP
#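 Compounds were pinned as a concentration titration into mixtures of EPAC1 (100 nM), BODIPY-GDP-loaded Rap1B (250 nM) and GDP (50 uM). After 5 min at room temperature, fluorescence was followed for 30 min; activity was scaled to 6.5 mM cAMP.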
# EPAC1 antag – EPAC1 (human) antagonism; EPAC1 GEF assay, Rap1b-BODIPY-GDP exchange fluorescence; Potency, µM (titrated, usually from 115 µM), usual class: inhibitors; 360,000 compounds, 0.14% hits; AID 720709; also: nearly all actives have a fitted effect of over 50% in size
# Numbers stand for hits; i = inactive; ? = inconclusive; nt = not tested or not shown; ! = a repeat was not active; [ ] = another dose, or the depositor's remark. In the library only some 0.4% were active in any assay of this set; here they are far more common. Unless noted, calls follow the shape of the dose curve; as a rule, active = well fitted curve in the direction sought with a large enough effect; inconclusive = small, poorly fitted or top-dose-only effect, or another doubt; inactive = no such curve, though single readings can be large; an effect the other way counts as inactive or inconclusive.
SMILES,RGS4 inh,EPAC2 antagonist,EPAC2 agonist,ERG Ets-DNA blk,EPAC1 ag,EPAC1 antag
Cc1ccccc1NC(=O)COC(=O)c1ccc(CSc2ccc(Cl)cc2)cc1,i,i,i,i,i,i
Cn1c(-n2cccc2)c(-c2c(-c3ccccc3)[nH]c3c2c(=O)n(C)c(=O)n3C)c(=O)n(C)c1=O,i,nt,nt,i,nt,nt
CCc1noc(C)c1C(=O)N1CCCSC1=Nc1ccccc1Cl,i,50µM,i,i,i,i
CCN(CC)C(=S)SSC(=S)N(CC)CC,1.1µM!,i,i,i,i,i
COc1ccc2ccccc2c1C(O)c1nccn1C (stereo not given),i,i,100µM,?,63µM,i
Oc1ccc(N=Cc2ccc(O)c(O)c2)cc1,i,?,i,i,i,40µM
CN=c1scc(C)n1/N=C/c1ccc(O)c(O)c1O,i,i,i,i,i,50µM
N=c1c[n+](N2CCOCC2)[n-]o1,19µM!,i,i,i,i,i
CCCC[C@@H]1C[C@H]1[C@@H](NC(=O)c1cccs1)c1ccc(Cl)cc1,i,?,i,i,i,i
CN=c1nc(-c2ccccc2)n(-c2ccccc2)s1,3.8µM,i,i,i,i,i
COC(=O)c1ccc(-n2c(C)cc(C(=O)CCl)c2C)cc1,i,35µM,i,i,i,i
CCOC(=O)C1=C(C)N=c2sc(=Cc3cc(Cl)c(OCC(=O)O)c(Cl)c3)c(=O)n2C1c1cccc(OC)c1 (stereo not given),nt,25µM,i,nt,i,?
CCOc1cccc(C2C=C(c3ccc4c(c3)OCO4)NC(c3ccccc3Cl)N2)c1O (stereo not given),i,nt,nt,nt,nt,nt
O=C(O)c1cccc(N2C(=O)c3cccc4cccc(c34)C2=O)c1,i,i,i,i,i,?
CN(CC(=O)Nc1ccccc1C(F)(F)F)C(=O)c1cc(-c2cccs2)nn1-c1ccccc1,i,i,i,i,112µM,i
N=C1/C(=C\c2coc3ccccc3c2=O)C(=O)N=C2SC=CN12,i,i,112µM,i,89µM,i
O=C(O)CN1C(=O)/C(=C\c2ccccc2OCc2ccc(Cl)cc2Cl)SC1=S,?,?,i,i,i,?
COc1cc2c(cc1OC)C1(C)N(CC2)C(C(C)=O)=NN1c1ccc(Cl)cc1 (stereo not given),i,25µM,i,i,i,i
Cc1ccc2oc(=O)c(/C=C(\O)c3ccccc3)nc2c1,i,i,89µM,i,i,i
COC(=O)c1ccc(-n2c(C)cc(C(=O)COC(=O)C3=COCCO3)c2C)cc1,i,i,i,i,i,i
CCc1ccc(NC(=O)CSc2nc3nccnc3c(=O)n2CCc2c[nH]c3ccccc23)cc1,i,nt,nt,i,nt,nt
Cc1ccc(S(=O)(=O)N2CCN(c3nc(C(N)=O)nc4ccccc34)CC2)cc1,i,nt,nt,nt,nt,nt
CN=c1scc(-c2cccs2)n1/N=C/c1ccc(O)c(O)c1O,?,i,i,i,i,?
CCOC(=O)/C(=C/c1ccc(N2CCC(c3ccccc3)=N2)cc1)C(C)=O,i,i,100µM,i,?,i
CN(CCN(C)c1nc(-c2cccs2)nc2ccccc12)C(=O)OC(C)(C)C,i,nt,nt,nt,nt,nt
SMILES,RGS4 inh,EPAC2 antagonist,EPAC2 agonist,ERG Ets-DNA blk,EPAC1 ag,EPAC1 antag
C/C(O)=C\c1nc2ccccc2oc1=O,i[11.4 µM],i,i,i,i,i
COc1ccc(C(=O)N2CCN(c3ccccc3OC)CC2)cc1,i,i,i,i,i,?
Cc1ccc2oc(=O)c(/C=C(\O)CC(C)C)nc2c1,i,i,i,i,i,i
CC(C)CCN1C(=O)c2cccc3c(N)ccc(c23)C1=O,i,i,?,i,71µM,i
CCN(C(=O)c1nn(-c2ccc(OC)c(Cl)c2)c(=O)c2c1c1ccccc1n2C)c1cccc(C(F)(F)F)c1,i,nt,nt,i,nt,nt
CCOc1ccc(NC(=O)C(=O)c2cc(C)n(-c3cc(C)cc(C)c3)c2C)cc1,i,nt,nt,i,nt,nt
CSC1=NSC2=NC(=O)/C(=C/c3coc4ccccc4c3=O)C(=N)N12,?,i,89µM,i,100µM,i
Cc1cc(/C=N/NC(N)=S)c(O)c(/C=N/NC(N)=S)c1,i,i,?,?,40µM,i
CC1=CC2=NC(=O)/C(=C/c3coc4ccc(Cl)cc4c3=O)C(=N)N2O1,i,i,?,i,?,i
Cc1nc(Oc2ccccc2C)c2oc3ccccc3c2n1,i,nt,nt,i,nt,nt
Cc1ccc(C(=O)c2coc3ccc(O)c(Cl)c23)cc1,i,?,i,i,i,20µM
CCC1(C)Cc2c(sc3nc(SC)n(-c4ccc(C)cc4)c(=O)c23)CO1 (stereo not given),i,nt,nt,i,nt,nt
O=C(O)CN1C(=O)/C(=C\c2cc(Br)ccc2OCc2ccccc2F)SC1=S,?,56µM,i,i,i,?
CCC(=O)N1c2ccccc2CC1C(=O)NCc1ccc(OC(C)C)cc1 (stereo not given),i,nt,nt,i,nt,nt
CC(C)N=c1scc(-c2ccco2)n1/N=C/c1ccc(O)c(O)c1,i,i,?,i,i,?
CC(C)=C1C(=O)NN(c2ccc(F)c(Cl)c2)C1=O,i,i,i,i,i,i
CCn1c(CSc2nnc(-c3ccncc3)n2CCOC)nc2cc(C(=O)O)ccc21,?,i,i,5µM,i,i
COc1cc(/C=C2/SC(=S)N(Cc3ccccc3)C2=O)ccc1OS(C)(=O)=O,i,i,i,i,i,i
CCn1c(CSc2n[nH]c(N)n2)nc2cc(C(=O)O)ccc21,?,i,i,16µM,i,i
CN1CCc2c(sc(NC(=O)CS(=O)(=O)c3ccc(F)cc3)c2C(N)=O)C1,i,i,i,i,i,i
CC1CCN(c2oc(-c3ccc(OCc4ccccc4Cl)cc3)nc2C#N)CC1,i,nt,nt,nt,nt,nt
CCCCN(C)C1=CC2=CC(=C(C#N)C#N)CCC2CC1 (stereo not given),i,i,i,i,?,i
O=C(O)CN1C(=O)/C(=C\c2cc(Br)ccc2OCc2ccccc2Cl)SC1=S,?,i,i,i,i,40µM
Oc1ccc(Br)cc1C=Nc1cccn2cc(-c3ccccc3)nc12,i,79µM,i,i,i,i
CCN(CC)C1=CC2=CC(=C(C#N)C#N)CCC2CC1 (stereo not given),i,i,100µM,i,?,i
O=c1[nH]c(=S)c2[nH]cnc2[nH]1,i,nt,nt,nt,nt,nt
Cn1c(=O)c2c(SCC(=O)NCc3ccc(F)cc3)nc(-c3ccccc3Cl)nc2n(C)c1=O,i,nt,nt,i,nt,nt
CCOC(=O)C1=C(C)N=c2s/c(=C/c3ccc(OCC(=O)O)cc3)c(=O)n2C1c1cc(OC)c(OC)c(OC)c1 (stereo not given),i,i,i,i,i,?
CCn1c(=O)c2sccc2n2c(CCC(=O)Nc3ccc(OC)cc3OC)nnc12,i,nt,nt,i,nt,nt
